Test [1] is described as follows: S16 Schwann cell PMP22 intronic element firefly luciferase assay (AID 624032).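 Also: plate controls were DMSO for no effect and PTC124 positive control mean for full effect; nearly all actives have a fitted effect of over 30% in size.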 The gist of the method:
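Rat S16 Schwann cells stably carrying a PMP22 intronic element-driven Fluc reporter were seeded overnight, then exposed to compounds for 24 h at 37 °C. Luminescence was normalized to PTC124 (positive control) and DMSO (0% activity).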

Test [2] deals with 7G8. In words: qHTS profiling for inhibitors of Plasmodium falciparum proliferation (AID 504749). Also: nearly all actives have a fitted effect of over 60% in size. Also: potency is read from the fitted curve at half-maximal effect. Particulars: P. falciparum in erythrocytes, SYBR Green DNA, 72 h; series mostly up to 12.8 µM. The gist of the method:
(§1)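 P. falciparum-infected erythrocytes (0.3% parasitemia, 2.5% hematocrit final) were exposed to compounds for 72 h at 37 C in 5% CO2, then lysed with SYBR Green buffer overnight at room temperature; parasite DNA fluorescence was normalized to artemisinin and DMSO controls.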
A general note: Quantitative high-throughput screening tests each substance at several concentrations.

The subject of test [3] is CP194. Described as above. Particulars: P. falciparum in erythrocytes, SYBR Green DNA, 72 h; series mostly up to 12.8 µM. The gist of the method: as §1
The subject of test [4] is CP203. Described as above. To be noted: P. falciparum in erythrocytes, SYBR Green DNA, 72 h; series mostly up to 12.8 µM. Put shortly:
as §1

Test [5] concerns CP215. The description is as above. Particulars: P. falciparum in erythrocytes, SYBR Green DNA, 72 h; series mostly up to 12.8 µM. Put shortly:
as §1

Test [6] has as its system CP268. The description is as above. Particulars: P. falciparum in erythrocytes, SYBR Green DNA, 72 h; series mostly up to 12.8 µM. The gist of the method: as §1
For test [7], the system named is CP335. The description is as above. To be noted: P. falciparum in erythrocytes, SYBR Green DNA, 72 h; series mostly up to 12.8 µM. The gist of the method:
as §1

The subject of test [8] is DIV17. Described as above. To be noted: P. falciparum in erythrocytes, SYBR Green DNA, 72 h; series mostly up to 12.8 µM. Put shortly:
as §1

Test [9] concerns GB4. The description is as above. To be noted: P. falciparum in erythrocytes, SYBR Green DNA, 72 h; series mostly up to 12.8 µM. Put shortly:
as §1

Test [10] has as its system P94_40. The test is described as above. Particulars: P. falciparum in erythrocytes, SYBR Green DNA, 72 h; series mostly up to 12.8 µM. Put shortly:
as §1

The subject of test [11] is PC26. The test is described as above. Particulars: P. falciparum in erythrocytes, SYBR Green DNA, 72 h; series mostly up to 12.8 µM. Put shortly: as §1
Test [12] deals with TAB109. The description is as above. To be noted: P. falciparum in erythrocytes, SYBR Green DNA, 72 h; series mostly up to 12.8 µM. The gist of the method: as §1
The test system of test [13] is CP265. The test is described as above. Particulars: P. falciparum in erythrocytes, SYBR Green DNA, 72 h; series mostly up to 12.8 µM. Put shortly:
as §1

Test [14] deals with DFO2036. The test is described as above. To be noted: P. falciparum in erythrocytes, SYBR Green DNA, 72 h; series mostly up to 12.8 µM. The gist of the method:
as §1

Test [15] addresses Cytochrome P450 3A4 (Homo sapiens) (UniProt P08684). In words: qHTS Assay for Activators of Cytochrome P450 3A4 (AID 885). Also: nearly all actives have a fitted effect of over 65% in size. The gist of the method: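 Human CYP3A4 (20 nM) with Luciferin-PPXE at 25 uM (its KM) in 200 mM KPO4; 10 min compound preincubation, then NADPH regeneration and 60 min reaction at RT. Luciferin read by luminescence; normalized to 57 uM ketoconazole full inhibition.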

The target of test [16] is Cytochrome P450 2C19 (Homo sapiens) (UniProt P33261). Put plainly: qHTS Assay for Inhibitors and Substrates of Cytochrome P450 2C19 (AID 899). Also: potency is read from the fitted curve at half-maximal effect; nearly all actives have a fitted effect of over 60% in size. The gist of the method: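 NADPH-dependent conversion of Luciferin-H EGE (10uM, at KM) by 5nM enzyme in 50mM KPO4, 60 min at 37C following 10 min compound preincubation. Stopped with luciferin detection buffer; luminescence read after 20 min.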
Chain of Cytochrome P450 2C19 (Homo sapiens) (P33261 whole entry, looked up): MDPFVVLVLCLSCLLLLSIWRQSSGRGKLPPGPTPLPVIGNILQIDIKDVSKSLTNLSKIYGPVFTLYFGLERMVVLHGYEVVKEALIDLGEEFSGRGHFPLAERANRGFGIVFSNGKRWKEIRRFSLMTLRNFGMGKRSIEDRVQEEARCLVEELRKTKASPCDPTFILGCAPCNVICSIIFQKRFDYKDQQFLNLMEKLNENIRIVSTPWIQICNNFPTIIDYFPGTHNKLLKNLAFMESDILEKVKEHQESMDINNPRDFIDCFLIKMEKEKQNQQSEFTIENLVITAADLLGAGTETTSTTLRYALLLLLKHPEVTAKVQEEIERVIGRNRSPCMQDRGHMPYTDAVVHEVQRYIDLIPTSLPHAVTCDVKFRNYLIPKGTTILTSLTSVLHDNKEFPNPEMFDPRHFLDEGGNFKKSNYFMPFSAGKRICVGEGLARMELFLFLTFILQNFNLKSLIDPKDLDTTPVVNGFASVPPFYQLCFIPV

Test [17] in a line: qHTS Assay for Identification of Small Molecule Agonists for Hypoxia Response Element Signaling Pathway (AID 914; active = well fitted activation curve with a large enough effect in the signal ratio, with a control signal flat, not every such curve was filed as active; the % refers to the signal ratio; also: % of control where 0% means no effect). Particulars: ME-180 (cervical carcinoma) HRE-bla reporter, beta-lactamase ratio, CoCl2, 17 h; activation: hits give high values. The gist of the method:
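In Opti-MEM containing 0.5% dialyzed FBS and 10 mM HEPES, ME-180 HRE-bla cells received a compound titration and EC50 CoCl2. They were incubated 17 hours, then CCF4-loaded 2.5 hours at room temperature before ratio reading.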

For test [18], the target named is Cytochrome P450 1A2 (Homo sapiens) (UniProt P05177). In words: p450-cyp1a2 (AID 410; calls by dose curve;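 also: -100% = full effect of reference inhibitor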). Put shortly: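 Human CYP1A2 (20nM) demethylated Luciferin-ME at its Km (100uM) in 100mM KPO4. After 10 min compound preincubation, NADPH regeneration ran the reaction 60 min at room temperature. Luciferin was read by luminescence, normalized to 57 uM furafylline.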
Chain of Cytochrome P450 1A2 (Homo sapiens) (P05177 whole entry, looked up): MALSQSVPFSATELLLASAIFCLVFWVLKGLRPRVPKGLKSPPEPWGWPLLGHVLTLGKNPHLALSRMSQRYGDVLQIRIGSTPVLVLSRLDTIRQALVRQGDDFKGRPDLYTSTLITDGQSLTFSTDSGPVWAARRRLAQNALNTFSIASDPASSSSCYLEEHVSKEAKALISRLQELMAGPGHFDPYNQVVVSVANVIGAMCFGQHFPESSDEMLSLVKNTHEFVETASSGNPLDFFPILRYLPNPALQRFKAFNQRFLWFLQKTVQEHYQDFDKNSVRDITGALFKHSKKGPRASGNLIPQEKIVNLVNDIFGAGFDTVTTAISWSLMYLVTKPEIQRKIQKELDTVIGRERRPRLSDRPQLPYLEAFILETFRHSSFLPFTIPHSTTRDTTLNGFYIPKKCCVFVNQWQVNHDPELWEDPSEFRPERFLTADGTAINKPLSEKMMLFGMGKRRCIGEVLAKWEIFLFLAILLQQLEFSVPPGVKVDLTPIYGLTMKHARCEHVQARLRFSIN
Test [19] concerns the target Cytochrome P450 2C9 (Homo sapiens) (UniProt P11712). In words: qHTS Assay for Inhibitors and Substrates of Cytochrome P450 2C9 (AID 883). Also: % is scaled to controls: 0 for no effect and ±100 for the full control effect; nearly all actives have a fitted effect of over 60% in size. Put shortly: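 A luminogenic readout tracked human CYP2C9 (10nM) converting deoxyluciferin (100uM, at KM) in 25mM KPO4 during 60 min at 37C with regenerated NADPH. Values normalized to 57uM sulphaphenazole as complete inhibition.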

Test [20] concerns the target Cytochrome P450 2D6 (Homo sapiens) (UniProt P10635). In words: qHTS Assay for Inhibitors and Substrates of Cytochrome P450 2D6 (AID 891). Also: potency is read from the fitted curve at half-maximal effect; nearly all actives have a fitted effect of over 60% in size. The gist of the method: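 Human CYP2D6 (5 nM) with 30 uM Luciferin-ME EGE (at Km) in 100 mM KPO4, compound preincubated 10 min, then NADPH regeneration system for 60 min at room temperature. Luciferin read by luminescence; normalized to 1.43 uM quinidine.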

“And” between values parts separate entries of the source, which are not always exact repeats. Equal entries are not always repeated. A number with no mark means an inactive call. Results filed as inconclusive are left out. The source made the active and inactive calls. Unless noted, calls follow the shape of the dose curve; as a rule, active = well fitted curve in the direction sought with a large enough effect; inconclusive = small, poorly fitted or top-dose-only effect, or another doubt; inactive = no such curve, though single readings can be large; an effect the other way counts as inactive or inconclusive.

Chain of Cytochrome P450 3A4 (Homo sapiens) (P08684 whole entry, looked up): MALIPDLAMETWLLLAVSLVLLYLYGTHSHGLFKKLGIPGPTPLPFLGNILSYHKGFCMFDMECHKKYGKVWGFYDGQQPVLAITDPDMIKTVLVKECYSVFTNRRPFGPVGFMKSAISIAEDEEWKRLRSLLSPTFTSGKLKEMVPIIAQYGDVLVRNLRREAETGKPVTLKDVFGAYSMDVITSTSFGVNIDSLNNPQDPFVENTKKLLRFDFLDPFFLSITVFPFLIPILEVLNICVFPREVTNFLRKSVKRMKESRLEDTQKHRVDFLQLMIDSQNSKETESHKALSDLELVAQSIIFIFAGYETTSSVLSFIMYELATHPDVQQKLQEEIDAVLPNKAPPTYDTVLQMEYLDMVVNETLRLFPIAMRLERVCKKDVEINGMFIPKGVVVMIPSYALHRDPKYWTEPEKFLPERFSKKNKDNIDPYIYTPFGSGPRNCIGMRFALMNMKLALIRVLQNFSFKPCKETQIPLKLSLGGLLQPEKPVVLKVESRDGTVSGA
Chain of Cytochrome P450 2D6 (Homo sapiens) (P10635 whole entry, looked up): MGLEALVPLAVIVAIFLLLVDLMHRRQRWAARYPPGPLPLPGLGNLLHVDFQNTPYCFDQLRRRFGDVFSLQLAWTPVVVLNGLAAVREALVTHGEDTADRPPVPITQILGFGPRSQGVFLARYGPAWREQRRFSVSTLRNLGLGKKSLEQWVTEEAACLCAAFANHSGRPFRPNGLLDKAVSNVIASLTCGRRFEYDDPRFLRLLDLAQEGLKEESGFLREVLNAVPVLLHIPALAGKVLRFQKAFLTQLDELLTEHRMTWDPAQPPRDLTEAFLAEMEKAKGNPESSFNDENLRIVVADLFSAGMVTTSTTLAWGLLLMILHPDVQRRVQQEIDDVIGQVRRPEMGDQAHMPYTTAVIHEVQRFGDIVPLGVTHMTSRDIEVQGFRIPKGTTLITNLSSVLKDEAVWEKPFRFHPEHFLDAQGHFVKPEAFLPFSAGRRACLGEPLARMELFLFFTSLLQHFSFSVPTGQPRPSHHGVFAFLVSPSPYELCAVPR
Chain of Cytochrome P450 2C9 (Homo sapiens) (P11712 whole entry, looked up): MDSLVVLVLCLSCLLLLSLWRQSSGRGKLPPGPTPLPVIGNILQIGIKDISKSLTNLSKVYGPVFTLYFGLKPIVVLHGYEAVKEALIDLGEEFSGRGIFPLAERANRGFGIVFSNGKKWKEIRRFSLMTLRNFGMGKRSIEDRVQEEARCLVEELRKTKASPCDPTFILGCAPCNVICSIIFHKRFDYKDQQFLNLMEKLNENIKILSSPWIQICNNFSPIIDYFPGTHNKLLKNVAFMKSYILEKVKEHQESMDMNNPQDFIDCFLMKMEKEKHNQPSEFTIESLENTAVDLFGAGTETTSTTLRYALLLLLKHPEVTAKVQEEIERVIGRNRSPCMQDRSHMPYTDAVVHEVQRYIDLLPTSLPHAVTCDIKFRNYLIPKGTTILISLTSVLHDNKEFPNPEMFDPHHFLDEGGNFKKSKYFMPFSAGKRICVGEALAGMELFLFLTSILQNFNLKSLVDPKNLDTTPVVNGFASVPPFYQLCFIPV

Turning to `C[C@H](CCC(=O)O)[C@H]1CC[C@@H]2[C@@H]3[C@@H](O)C[C@H]4C[C@@H](O)CC[C@@]4(C)[C@H]3CC[C@@]21C`, the Potency result in test [1], in test [2], in [3], in test [4], in test [5] and in test [6] was “inactive” each time. Further, the Potency result in test [7], in test [8], in test [9], in test [10], in [11] and in [12] was “inactive” each time.
Regarding `CCN[C@@H]1C[C@H](N)[C@H](O[C@H]2OC(CN)=CC[C@H]2N)[C@@H](O)[C@H]1O[C@H]1OC[C@@](C)(O)[C@@H](NC)[C@@H]1O`, the Potency result in [1], in test [2], in test [3], in test [4], in test [5] and in test [13] was “inactive” in each case. The Potency entry in test [6], in test [7], in test [14], in test [8], in test [9] and in test [10] was “inactive” in each case. Besides, the Potency entry in [11] and in test [12] was “inactive” throughout.
For the compound `C[C@@H]1O[C@H](O[C@@H]2\C=C/C=C\C=C/C=C\C[C@H](C)OC(=O)/C=C\[C@H]3O[C@@H]3C[C@H](O)C[C@]3(O)C[C@@H](O)[C@@H](C(=O)O)[C@H](C2)O3)[C@@H](O)[C@H](N)[C@@H]1O` (stereo in doubt), the Potency result in test [2], in test [3], in [4], in test [5], in test [13] and in test [7] was “inactive” throughout. Moreover, the Potency result in [14], in test [8], in test [9], in [10], in test [11] and in test [12] was “inactive” throughout.
For the compound `CCc1c(C)[nH]c2c1C(=O)[C@H](CN1CCOCC1)CC2`, the Potency result in [1], in test [2], in test [3], in test [5], in [13] and in [6] was “inactive” each time. Besides, the Potency result in test [7], in test [14], in test [8], in test [9], in [10] and in test [11] was “inactive” each time. In addition, in test [12], the Potency result is “inactive”.
For `C[C@@H]1C[C@H]2[C@@H]3C[C@H](F)C4=CC(=O)C=C[C@@]4(C)[C@]3(F)[C@H](O)C[C@]2(C)[C@@]1(O)C(=O)CO`, the Potency result in test [1], in test [2], in test [3], in test [4], in test [5] and in test [13] was “inactive” in each case. The Potency result in test [6], in test [7], in test [14], in test [8], in [9] and in test [10] was “inactive” throughout. In addition, the Potency result in test [11] and in [12] was “inactive” each time.
In the case of `CCN1CCC[C@@H](OC(=O)C(c2ccccc2)c2ccccc2)C1`, the Potency result in [15], in test [6] and in test [14] was “inactive” each time.
With `COc1ccc([C@@H]2CC(=O)c3c(O)cc(O)cc3O2)cc1O`, the Potency entry in test [15] was “inactive”. For the same compound, the Potency in test [16] is 5.01 µM (active) and 7.94 µM (active).
Take `CC(=O)S[C@H]1CC2=CC(=O)CC[C@@]2(C)[C@H]2CC[C@@]3(C)[C@H](CC[C@]34CCC(=O)O4)[C@@H]12`: the activation in test [17] was -20.6%.
For `COc1cc(OC)c2c(c1Cl)O[C@@]1(C2=O)[C@H](C)CC(=O)C[C@@H]1OC`, the Potency result in [15] was “inactive”.
For the compound `CC(C)(C)NC[C@H](O)COc1cccc2c1C[C@@H](O)[C@@H](O)C2`, the Potency result in test [1], in test [2], in test [3], in test [4], in test [5] and in [13] was “inactive” throughout. Also, the Potency result in [6], in test [7], in test [14], in test [8], in [9] and in test [10] was “inactive” in each case. Moreover, the Potency entry in test [11] and in [12] was “inactive” throughout.
Regarding `C[C@H](O)Cn1cnc2c1c(=O)n(C)c(=O)n2C`, the Potency entry in test [1], in [2], in test [3], in [4], in [5] and in [13] was “inactive” throughout. For the same compound, the Potency result in test [6], in test [7], in test [14], in test [8], in test [9] and in test [10] was “inactive” in each case. In addition, the Potency result in test [11] and in test [12] was “inactive” each time.
As for `COC(=O)[C@@H]1[C@@H]2C[C@H]3c4[nH]c5cc(OC)ccc5c4CCN3C[C@@H]2C[C@H](OC(=O)c2cc(OC)c(OC)c(OC)c2)[C@H]1OC`, the Potency entry in test [15] was “inactive”.
`NC[C@@H]1O[C@H](O[C@@H]2[C@H](O[C@@H]3O[C@H](CO)[C@@H](O)[C@@H]3O)[C@@H](O)[C@@H](N)C[C@H]2N)[C@@H](N)[C@H](O)[C@@H]1O`: the Potency entry in test [1], in test [3], in test [4], in test [13], in test [6] and in [7] was “inactive” each time. Besides, the Potency result in test [14], in test [8], in test [9], in test [10], in [11] and in [12] was “inactive” each time.
For the compound `CC(=O)N(C[C@@H](C)C(=O)O)c1c(I)cc(I)c(N)c1I`, the Potency entry in test [18], in test [19], in test [1], in test [2], in test [13] and in [7] was “inactive” each time. Besides, the Potency result in test [14], in [10] and in test [12] was “inactive” each time.
On to `CCOC(=O)O[C@@H](C)OC(=O)[C@@H]1N2C(=O)[C@@H](NC(=O)[C@@H](N)c3ccccc3)[C@H]2SC1(C)C`, for which the Potency result in test [1], in [2], in [3], in test [4], in [5] and in [13] was “inactive” in each case. The Potency entry in [6], in test [7], in test [14], in test [8], in test [9] and in [10] was “inactive” in each case. In addition, the Potency result in test [11] and in test [12] was “inactive” throughout.
`C[C@@]12CCC(=O)C[C@@H]1CC(=O)[C@H]1[C@H]3CCC[C@]3(C)C(=O)C[C@@H]12` (tested in a mixture with another compound): in test [17], the activation was -12.7%.
Regarding `C[C@H](NCCC(c1ccccc1)c1ccccc1)c1ccccc1`, in test [15], the Potency entry was “inactive”. Besides, the results for the Potency in test [20] and in test [16] were 0.158 µM (active) and 5.01 µM (active), respectively.
With `C[C@@H](CNC1CCCCC1)OC(=O)c1ccccc1`, the Potency in test [2] is 0.891 µM (active); in test [8], 4.55 µM (active); in test [9], 4.55 µM (active); in test [10], 3.55 µM (active); in test [11] it was 5.73 µM (active); in test [12], 3.55 µM (active).
On to `CC1(C)[C@@H](OC(=O)CCC(=O)O)CC[C@@]2(C)[C@H]1CC[C@@]1(C)[C@H]2C(=O)C=C2[C@H]3C[C@](C)(C(=O)O)CC[C@]3(C)CC[C@@]21C`, for which the Potency result in test [1], in test [2], in test [3], in test [4], in [5] and in test [13] was “inactive” throughout. Moreover, the Potency result in [6], in test [7], in test [8], in test [9], in test [10] and in test [11] was “inactive” each time. In test [12], the Potency entry was “inactive”.

(Values after PubChem BioAssay (NCATS).)
